The results in this text go back to PubChem BioAssay (NCATS).

Results filed as inconclusive are left out. Where a call stands in place of a potency, no number is given. The source holds several records for some structures; these can differ, active in one and inactive in another. Activity calls are given as the source filed them. The call rests on the fitted dose curve; in most records, active means well fitted curve in the direction sought with a large enough effect; inconclusive means small, poorly fitted or top-dose-only effect, or another doubt; inactive means no such curve, though single readings can be large; an effect the other way counts as inactive or inconclusive.

One assay deals with Papain (Carica papaya) (UniProt P00784). Nature of the assay: Primary qHTS assay for inhibitors of the protease papain (AID 1645873).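 Further: papain turnover of Z-FR-AMC read as the AMC fluorescence gain over 10 min.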 A general note: qHTS replaces the single test concentration by a dilution series.
Papain (Carica papaya), sequence (P00784 whole entry, looked up): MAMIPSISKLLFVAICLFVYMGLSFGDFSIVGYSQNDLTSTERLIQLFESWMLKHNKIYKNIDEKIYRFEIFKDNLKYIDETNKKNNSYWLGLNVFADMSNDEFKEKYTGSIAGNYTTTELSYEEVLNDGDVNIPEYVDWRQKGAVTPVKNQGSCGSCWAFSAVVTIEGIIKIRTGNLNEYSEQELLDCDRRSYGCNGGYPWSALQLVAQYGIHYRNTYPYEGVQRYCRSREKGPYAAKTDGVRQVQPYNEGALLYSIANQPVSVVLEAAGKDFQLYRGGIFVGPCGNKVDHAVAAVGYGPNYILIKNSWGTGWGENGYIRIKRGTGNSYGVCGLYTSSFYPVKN
Assay [1] concerns the target N-terminal Xaa-Pro-Lys N-methyltransferase 1 (Homo sapiens) (UniProt Q9BV86). Put plainly: Confirmatory qHTS for Inhibitors of N-terminal methyltransferase 1 (NTMT1): MTaseGlo Assay (AID 1645874). Further: nearly all actives have a fitted effect of over 65% in size. The note with it: NTMT1 enzyme, MTase-Glo SAH luminescence. In a few lines:
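Compounds are incubated with 125 nM NTMT1 and 100 uM SAM for 15 min before the SPKRIA peptide (1 uM) starts a 30 min room-temperature methylation. SAH is measured by coupled luciferase luminescence and curves fitted to a Hill equation.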

Assay [2] can be described thus: Primary qHTS for inhibitors of nuclear receptor binding SET domain protein 2 (NSD2) in an isogenic RCH-ACV NSD2 p.E1099K mutant (9B) (AID 1645876). Further: nearly all actives have a fitted effect of over 70% in size.
A short description of assay [3]: Primary qHTS for inhibitors of nuclear receptor binding SET domain protein 2 (NSD2) in an RCH-ACV wild type WT cells (2C) (AID 1645877). Further: nearly all actives have a fitted effect of over 70% in size.
Assay [4] deals with Rap guanine nucleotide exchange factor 3 (Homo sapiens) (UniProt O95398). Put plainly: Confirmatory qHTS for antagonist of cAMP-regulated guanine nucleotide exchange factor 3 (EPAC1) (AID 1645880). Further: nearly all actives have a fitted effect of over 55% in size. In a few lines: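 Nucleotide exchange uses 100 nM EPAC1, 250 nM RAP1B-BODIPY-GDP and 50 uM GDP, with compounds in a concentration-titration series. After 5 min at room temperature, fluorescence (480 nm ex/540 nm em) is read every 5 min for 30 min. Data are normalized to control ATA and DMSO.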
Rap guanine nucleotide exchange factor 3 (Homo sapiens), sequence (O95398 whole entry, looked up): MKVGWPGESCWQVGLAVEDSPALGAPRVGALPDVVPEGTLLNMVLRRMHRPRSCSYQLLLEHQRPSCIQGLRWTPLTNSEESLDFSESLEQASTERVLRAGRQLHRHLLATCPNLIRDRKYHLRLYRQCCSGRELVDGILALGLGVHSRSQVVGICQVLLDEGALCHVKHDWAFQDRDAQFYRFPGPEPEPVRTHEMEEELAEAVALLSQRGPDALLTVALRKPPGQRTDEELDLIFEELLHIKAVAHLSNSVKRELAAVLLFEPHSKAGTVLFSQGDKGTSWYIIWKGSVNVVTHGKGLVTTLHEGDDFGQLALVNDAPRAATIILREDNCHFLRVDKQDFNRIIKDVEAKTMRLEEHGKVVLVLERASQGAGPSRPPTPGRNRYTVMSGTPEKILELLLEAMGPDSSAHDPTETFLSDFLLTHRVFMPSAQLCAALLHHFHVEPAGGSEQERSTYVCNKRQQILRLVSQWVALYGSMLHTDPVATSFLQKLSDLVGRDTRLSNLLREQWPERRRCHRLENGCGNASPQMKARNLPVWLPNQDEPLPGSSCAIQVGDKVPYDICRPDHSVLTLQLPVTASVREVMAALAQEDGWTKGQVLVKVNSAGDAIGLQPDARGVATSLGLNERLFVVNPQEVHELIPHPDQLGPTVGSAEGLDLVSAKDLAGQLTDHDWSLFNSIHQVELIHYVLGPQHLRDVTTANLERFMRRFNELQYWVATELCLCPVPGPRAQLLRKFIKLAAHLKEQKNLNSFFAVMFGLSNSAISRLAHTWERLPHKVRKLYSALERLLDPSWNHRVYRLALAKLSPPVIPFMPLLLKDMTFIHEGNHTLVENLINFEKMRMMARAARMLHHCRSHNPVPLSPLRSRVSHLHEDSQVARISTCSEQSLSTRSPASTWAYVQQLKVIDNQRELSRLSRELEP

Assay [5] has the same target. Nature of the assay: Confirmatory qHTS for agonist of cAMP-regulated guanine nucleotide exchange factor 3 (EPAC1) (AID 1645881). Further: nearly all actives have a fitted effect of over 75% in size.
Potency means the concentration at half of the fitted maximal effect.

N-terminal Xaa-Pro-Lys N-methyltransferase 1 (Homo sapiens), sequence (Q9BV86 whole entry, looked up): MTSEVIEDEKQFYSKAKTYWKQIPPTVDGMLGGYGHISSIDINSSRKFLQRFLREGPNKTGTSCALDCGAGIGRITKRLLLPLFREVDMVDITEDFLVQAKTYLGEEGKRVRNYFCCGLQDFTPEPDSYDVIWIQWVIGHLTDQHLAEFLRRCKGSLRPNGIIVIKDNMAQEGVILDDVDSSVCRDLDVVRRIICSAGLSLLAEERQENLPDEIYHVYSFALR

Take `CC[C@H]1OC(=O)[C@H](C)C(O[C@H]2C[C@@](C)(OC)[C@@H](O)[C@H](C)O2)[C@H](C)[C@@H](OC2O[C@H](C)C[C@H](N(C)C)[C@H]2O)[C@](C)(O)C[C@@H](C)CN(C)[C@H](C)[C@@H](O)[C@]1(C)O` (some centres undefined): the Potency result with Papain (Carica papaya) was “inactive”.
As for `CNC(=O)[C@H]1O[C@@H](n2cnc3c(NCc4ccc(N)cc4)ncnc32)[C@H](O)[C@@H]1O`, the Potency result with Papain (Carica papaya) was “inactive”.
With `COc1ccc(C(=O)/C(Cc2cc(OC)c(OC)c(OC)c2)=C(\C(=O)O)c2ccc3c(c2)OCO3)cc1`, in the assay with Papain (Carica papaya), the Potency result was “inactive”.
The same measure, in the same setting: the same measure for `O=c1[nH]c2cc([N+](=O)[O-])c([N+](=O)[O-])cc2[nH]c1=O`: “inactive”.
Regarding `O=C1NC(=O)/C(=C/c2ccc(-c3ccc(F)cc3O)o2)S1`, the Potency entry (with Papain (Carica papaya); in assay [5]) was “inactive” throughout. The Potency in assay [1] is 34.5 µM (active); in assay [2], 14.8 µM (active); in assay [3], 10.5 µM (active); in assay [4], 55.9 µM (active).
Regarding `C[N+]1(C)C2CC(OC(=O)[C@H](CO)c3ccccc3)CC1C1OC12` (some centres undefined), the Potency with Papain (Carica papaya) is 1.12 µM (active) and inactive.
In the case of `Brc1c(Br)c(Br)c2n[nH]nc2c1Br`, the Potency entry (with Papain (Carica papaya); in assay [2]; in assay [3]; in assay [5]) was “inactive” each time. Further, the Potency in assay [4] is 55.9 µM (active).
For the compound `C[N+](C)(C)CCOP(=O)(O)OP(=O)([O-])OC[C@H]1O[C@@H](n2ccc(N)nc2=O)[C@H](O)[C@@H]1O`, in the assay with Papain (Carica papaya), the Potency entry is “inactive”.
Take `O=C(CCc1ccncc1)NNC(=O)N1Cc2ccccc2Oc2ccc(Cl)cc21`: the Potency entry with Papain (Carica papaya) is “inactive”.
On the same count and under the same terms, the value for `Cc1cc(NC2CCCCC2)nc(-n2nc(C)cc2C)n1` was “inactive”; that for `CC(C)NC[C@H](O)COc1cccc2[nH]ccc12` was “inactive”.
For the compound `COc1ccc2c(c1)CCC1C2CC[C@@]2(C)C1CC[C@@H]2NCCCCCCN1C(=O)CCC1=O` (some centres undefined), in the assay with Papain (Carica papaya), the Potency result was “inactive”.
With `CCNc1nc2c(ncn2[C@H]2C[C@H](O)[C@@H](CO)O2)c(=O)[nH]1`, the Potency result (in the assay with Papain (Carica papaya); in assay [2]; in assay [3]) was “inactive” throughout.
As to `O=C(Nc1ccc2[nH]ncc2c1)C1CCC1`, the Potency result (with Papain (Carica papaya); in assay [2]; in assay [3]) was “inactive” in each case.
`CCN1/C(=C/C(C)=O)Sc2ccc(OC)cc21`: the Potency entry (in the assay with Papain (Carica papaya); in assay [2]) was “inactive” each time.
Consider `CC(C)Cc1ccc([C@H](C)C(=O)O)cc1`, for which, in the assay with Papain (Carica papaya), the Potency result is “inactive”.
As for `O=C(Nc1cccc(C(=O)Nc2ccc(S(=O)(=O)O)c3cc(S(=O)(=O)O)cc(S(=O)(=O)O)c23)c1)Nc1cccc(C(=O)Nc2ccc(S(=O)(=O)O)c3cc(S(=O)(=O)O)cc(S(=O)(=O)O)c23)c1`, the Potency with Papain (Carica papaya) was 3.16 µM (active).
Regarding `CN[C@H](CC(C)C)C(=O)N[C@H]1C(=O)N[C@@H](CC(N)=O)C(=O)N[C@H]2C(=O)N[C@H]3C(=O)N[C@H](C(=O)N[C@H](C(=O)O)c4cc(O)cc(O)c4-c4cc3ccc4O)[C@H](O)c3ccc(c(Cl)c3)Oc3cc2cc(c3O[C@@H]2O[C@H](CO)[C@@H](O)[C@H](O)[C@H]2O[C@H]2C[C@](C)(N)[C@H](O)[C@H](C)O2)Oc2ccc(cc2Cl)[C@H]1O`, the Potency entry (with Papain (Carica papaya); in assay [2]; in assay [3]) was “inactive” throughout.
Consider `CC1OC1P(=O)(O)O` (centres undefined), for which the Potency result with Papain (Carica papaya) was “inactive”.
On the same count and under the same terms, the value for `CN1CCc2ccccc2Cc2[nH]c3ccccc3c2CC1` was “inactive”; that for `C#C[C@]1(O)CC[C@H]2[C@@H]3CCC4=Cc5oncc5CC4(C)[C@H]3CCC21C` (some centres undefined) was “inactive”.
Turning to `COC(=O)c1c(C)[nH]c(C)c1C(=O)c1ccccc1Cc1ccccc1`, the Potency entry (in the assay with Papain (Carica papaya); in assay [4]; in assay [5]) was “inactive” throughout.
In the case of `Oc1cc2c(cc1O)CN(C(=S)NCCc1ccc(Cl)cc1)CCC2`, the Potency result (with Papain (Carica papaya); in assay [5]) was “inactive” each time.
Turning to `COC(=O)C1=C(C)NC(C)=C(C(=O)OCC(C)C)C1c1ccccc1[N+](=O)[O-]` (centres undefined), the Potency in assay [3] is 26.6 µM (active).
Consider `CC1(C)S[C@@H]2[C@H](NC(=O)[C@H](N)c3ccc(O)cc3)C(=O)N2[C@H]1C(=O)O`, for which the Potency entry in assay [2] and in assay [3] was “inactive” throughout.
For `O=C1O/C(=C/Br)CCC1c1cccc2ccccc12` (centres undefined), the Potency result in assay [5] is “inactive”.
As for `O=C1C(SCCO)=C(SCCO)C(=O)c2ccccc21`, the Potency entry (in the assay with Papain (Carica papaya); in assay [5]) was “inactive” each time.
With `CCNC(=O)[C@H]1O[C@@H](n2cnc3c(N)nc(NCCc4ccc(CCC(=O)O)cc4)nc32)[C@H](O)[C@@H]1O`, the Potency entry in assay [2] and in assay [3] was “inactive” throughout.
On to `CC(=O)[C@]1(O)Cc2c(O)c3c(c(O)c2[C@@H](O[C@H]2C[C@H](N)[C@H](O)[C@H](C)O2)C1)C(=O)c1c(O)cccc1C3=O`, for which the Potency entry in assay [4] is “inactive”. In assay [5], the Potency is 70.6 µM (active).
Consider `Cc1onc(-c2c(F)cccc2Cl)c1C(=O)N[C@@H]1C(=O)N2[C@@H]1SC(C)(C)[C@@H]2C(=O)O`, for which the Potency entry in assay [2] and in assay [3] was “inactive” in each case.
